In PubChem BioAssay (NCI) one finds growth inhibition data, which are given here for 21 compounds.

Assay [1] is described as follows: NCI Yeast Anticancer Drug Screen. Data for the rad50 strain (AID 155).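 Also: 0% = growth of vehicle-only cultures of the same strain.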 As to conditions: S. cerevisiae rad50 strain growth inhibition; at 50.0 µM; stronger effect = higher value. Summed up: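 Compounds were tested on a yeast strain with an engineered DNA damage repair alteration; the reported value is growth inhibition normalised to vehicle treatment.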
Assay [2] in a line: NCI Yeast Anticancer Drug Screen. Data for the mec2-1 strain (AID 157). As to conditions: S. cerevisiae mec2-1 strain, at 50.0 µM, stronger effect = higher value. An outline of the steps:
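Growth inhibition is read against vehicle-treated controls after compound exposure of the mec2-1 yeast strain, which is defective in DNA damage repair or cell cycle control.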

Assay [3] can be described thus: NCI Yeast Anticancer Drug Screen. Data for the sgs1 mgt1 strain (AID 161).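 Also: 0% = growth of cultures given vehicle only.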 To be noted: S. cerevisiae sgs1 mgt1 strain, at 50.0 µM, stronger effect = higher value. An outline of the steps: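 Percent growth inhibition was derived by comparing compound-exposed mutant yeast with vehicle-exposed cultures. The strain carries alterations in DNA damage repair.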
The nature of assay [4]: NCI Yeast Anticancer Drug Screen. Data for the cln2 rad14 strain (AID 165).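 Also: 0% = growth equal to vehicle treated cultures.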 As to conditions: S. cerevisiae cln2 rad14 strain, at 50.0 µM, stronger effect = higher value. An outline of the steps: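 Growth inhibition, relative to vehicle-treated controls, is the read-out. The test organism is a yeast strain with defined genetic alterations, cln2 rad14.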
Assay [5] can be described thus: NCI Yeast Anticancer Drug Screen. Data for the bub3 strain (AID 167). As to conditions: S. cerevisiae bub3 mutant strain, at 50.0 µM, stronger effect = higher value. An outline of the steps: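 Growth of a checkpoint-deficient yeast mutant is measured after compound exposure. Values represent inhibition relative to vehicle.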
The nature of assay [6]: NCI Yeast Anticancer Drug Screen. Data for the mlh1 rad18 strain (AID 175). To be noted: S. cerevisiae mlh1 rad18 strain growth inhibition; at 50.0 µM; stronger effect = higher value. An outline of the steps: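 Cells of a genetically altered yeast strain, deficient in DNA damage repair, were treated with compound. Their growth was then compared with that of vehicle-treated cultures to give inhibition.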

SMILES strings stand for the structures. About 79,000 compounds went through this panel and 15% of them were active in at least one assay; those are over-represented in the sample as a whole. Unmarked numbers belong to inactive results. The source made the active and inactive calls. Rule as the data show it: active = growth inhibition above about 70%; inactive = the rest.

Consider `CCOC(=O)c1cc2ccccc2oc1=O`, for which the growth inhibition in assay [1] was -15.2%; in assay [2], 0.3%; in assay [3], -8.75%; in assay [4], 16.4%; in assay [5], 9.25%; in assay [6] it was 3.9%.
Consider `C/C(CC(C)(C)C)=N/O`, for which the growth inhibition in assay [1] was -24.6%; in assay [2], -5.2%; in assay [3], -21.8%; in assay [4], -78.7%; in assay [5] it was -14.9%; in assay [6] it was -12.9%.
Turning to `CCC1(C)CCC(C)(CC)c2cc(C)ccc21` (stereo unspecified), the growth inhibition was 9.9% in assay [1]; 9.15% in assay [2]; -6.95% in assay [3]; -16.8% in assay [4]; 8.4% in assay [5]; 25.9% in assay [6].
Turning to `COc1nc2c(nc(N)n2C2OC(CO)C(O)C(O)C2O)c(=O)[nH]1` (stereo unspecified), the growth inhibition in assay [1] is -26.4%; in assay [2], -8%; in assay [3], -1.5%; in assay [4], 3.45%; in assay [5], 0.95%; in assay [6], 20.9%.
Turning to `Cn1c([N+](=O)[O-])cnc1CN1CCN(CCO)CC1`, the growth inhibition in assay [1] is -2.9%; in assay [2], -6.95%; in assay [3], -39.1%; in assay [4] it was 26.7%; in assay [5], -20.3%; in assay [6] it was 3%.
As to `C[n+]1nc2ccccc2c(=Nc2ccccc2[N+](=O)[O-])[n-]1`, the growth inhibition in assay [1] is 10.3%; in assay [2], -2.35%; in assay [3] it was 22.7%; in assay [4], 14.1%; in assay [5], 8.5%; in assay [6] it was -1.65%.
For the compound `COc1ccc(Nc2nc3cc(C(F)(F)F)ccc3nc2-c2ccccc2)cc1OC`, the growth inhibition in assay [1] is 2.05%; in assay [2] it was 2.65%; in assay [3] it was -48.2%; in assay [4] it was -4.85%; in assay [5], -12.4%; in assay [6] it was -24.4%.
Regarding `CCN(CC)Cc1cc(N)cc(N=Nc2ccc3c(c2)c2ccccc2n3CC)c1O`, the growth inhibition in assay [1] is 29.2%; in assay [2], 0%; in assay [3], 12.4%; in assay [4] it was 27.7%; in assay [5], -3.4%; in assay [6] it was 17.9%.
Turning to `OCC(O)COc1ccc(OCc2ccccc2)cc1` (stereo unspecified), the growth inhibition is 2.65% in assay [1]; -12.1% in assay [2]; -3.4% in assay [3]; -21.5% in assay [4]; -5.05% in assay [5]; -20.3% in assay [6].
For `CCOC(=S)SCc1ccc([N+](=O)[O-])cc1`, the growth inhibition in assay [1] was 69.8%; in assay [2], 18.4%; in assay [3], 27.8%; in assay [4] it was 18.6%; in assay [5] it was 43%; in assay [6], 16.9%.
`O=C(Nc1cccc(O)c1)OC1CCCCC1`: the growth inhibition is 25.8% in assay [1]; 6.05% in assay [2]; 25.2% in assay [3]; -18.1% in assay [4]; 34% in assay [5]; 24.4% in assay [6].
In the case of `O=C1c2ccccc2C(C2N=Nc3ccccc32)c2ccccc21` (stereo unspecified), the growth inhibition in assay [1] was 7.1%; in assay [2] it was 5.15%; in assay [3], 15.6%; in assay [4] it was 26.1%; in assay [5], 3.8%; in assay [6] it was 6.2%.
In the case of `O=c1[nH]cc(Nc2ccccc2)c(=O)[nH]1`, the growth inhibition was -1.1% in assay [1]; 2.35% in assay [2]; 4.95% in assay [3]; -35.2% in assay [4]; -29.6% in assay [5]; -9.65% in assay [6].
For `CCCc1ccc(OCC(=O)O)c(OC)c1`, the growth inhibition in assay [1] is -2.45%; in assay [2], -1.25%; in assay [3], 0.95%; in assay [4] it was 4.4%; in assay [5] it was -22.5%; in assay [6], -7.45%.
On to `O=C(N/N=C/c1ccccc1Cl)c1ccccc1`, for which the growth inhibition in assay [1] was -19.4%; in assay [2], -1.25%; in assay [3], -5.3%; in assay [4], -7.55%; in assay [5], -4.05%; in assay [6], -9.6%.
Regarding `CCC1OC(=O)CC(O)C(C)C(OC2OC(C)CC(N(C)C)C2O)C(CC=O)CC(C)C(=O)/C=C/C2(C)OC2C1C` (stereo unspecified), the growth inhibition was -6.9% in assay [1]; -7.55% in assay [2]; -11.3% in assay [3]; -1.55% in assay [4]; -14% in assay [5]; 1.8% in assay [6].
With `COC(=O)c1sc(C(=O)OC)c2c1CS(=O)C2`, the growth inhibition in assay [1] is -10.3%; in assay [2], 2.1%; in assay [3], 10.1%; in assay [4], 30%; in assay [5], 5.45%; in assay [6], 42.2%.
As to `N#C/C(=C\NC(N)=S)C(=O)c1ccc2ccccc2c1`, the growth inhibition is -14.3% in assay [1]; -20.9% in assay [2]; -25.9% in assay [3]; 27.5% in assay [4]; 0.8% in assay [5]; -11.1% in assay [6].
With `Brc1ccc2c[n+]3ccccc3cc2c1`, the growth inhibition in assay [1] is 11.9%; in assay [2], 7.35%; in assay [3], 12%; in assay [4], -31.9%; in assay [5], 24.2%; in assay [6], 9.4%.
For the compound `O=C(O)CCn1ccc2ccccc21`, the growth inhibition in assay [1] was 3.65%; in assay [2] it was -0.55%; in assay [3], 4.8%; in assay [4], 5.9%; in assay [5] it was 3.1%; in assay [6], 1.6%.
As to `c1ccc(C2=C([P+](c3ccccc3)(c3ccccc3)c3ccccc3)CCO2)cc1`, the growth inhibition in assay [1] was 99% (active); in assay [2] it was 99.1% (active); in assay [3], 98.7% (active); in assay [4], 98.2% (active); in assay [5], 98.3% (active); in assay [6], 98.8% (active).
